# From PubChem BioAssay AID504401 (The Scripps Research Institute Molecular Screening Center, 2011)
# A number with no mark means an inactive call. The rule behind the calls is not given here.
# Tested on: Rolipram
# Test: CYP450 and receptor off-target profile – biochemical, Ricerca HitProfilingScreen, selectivity assay for GPR7 antagonist project, late-stage follow-up (AID 504401)
# Details: Ricerca radioligand binding and CYP450 panel, at 10 µM, active compounds read high
structure (smiles),measurement,value
COc1ccc(Oc2c(Cl)cnn(-c3cc(C)cc(C)c3)c2=O)cc1,inhibition,22%
